Laboratory results as given in the supplement of paper PMC12669032.

tested on: Lactobacillus paracasei; test: growth AUC relative to DMSO control (median of replicates) (fraction); higher = more growth (less inhibition), active = hit call of the paper; details: 20 µM; 24 h;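 active = AUC reduced over 20% with Padj below 0.05 in at least 2 of 3 replicates; inactive = otherwise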
Method in brief: (§1)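 For each compound at 20 µM (1% DMSO), gut bacterial monocultures seeded at OD600 0.05 grew anaerobically in mGAM at 37 °C in round-bottom 96-well plates. Hourly OD600 readings over 24 h gave growth curves whose minimum OD was set to 0. Area under these curves was normalised to the plate median of solvent-only wells, or to row and column medians on the industrial chemical plate. Values are medians of three biological replicates grown on separate days.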

Row | Structure (SMILES) | growth AUC
1 | COC(=O)c1ccccc1S(=O)(=O)NC(=O)Nc1nc(C)cc(C)n1 | 0.948 (inactive)
2 | CCS(=O)(=O)c1nc2ccccn2c1S(=O)(=O)NC(=O)Nc1nc(OC)cc(OC)n1 | 1.01 (inactive)
3 | COc1cc(OC)nc(NC(=O)NS(=O)(=O)c2cc(NC=O)ccc2C(=O)N(C)C)n1 | 1.05 (inactive)
4 | O=C(Nc1ccccc1)Nc1cnns1 | 1.09 (inactive)
5 | CCSCCSP(=S)(OC)OC | 1.01 (inactive)
6 | Clc1cc(Cl)c(Cl)cc1Cl | 0.991 (inactive)
7 | COP(=S)(OC)Oc1cc(Cl)c(Br)cc1Cl | 0.996 (inactive)
8 | CC(C)C1(C)N=C(c2ncccc2C(=O)O)NC1=O (stereo not given) | 1.03 (inactive)
9 | O=c1oc2ccccc2c(O)c1C1CCCc2ccccc21 (stereo not given) | 0.894 (inactive)

tested on: Odoribacter splanchnicus; test: as above; details: 20 µM; 24 h
Method in brief: as §1

Row | Structure (SMILES) | growth AUC
10 | COP(=S)(OC)Oc1ccc(S(N)(=O)=O)cc1 | 1 (inactive)
11 | CCCCOC(=O)[C@@H](C)Oc1ccc(Oc2ccc(C#N)cc2F)cc1 | 1 (inactive)
12 | CCC(C)(C)c1ccc(O)cc1 | 1.08 (inactive)
13 | CCCCCCCCCc1ccc(O)cc1 | 0.841 (inactive)
14 | CC(C)OC(=O)Nc1ccccc1 | 0.962 (inactive)
15 | CCCCc1c(C)nc(NCC)nc1OS(=O)(=O)N(C)C | 0.891 (inactive)
16 | CCOP(=S)(OCC)Oc1cc(-c2ccccc2)on1 | 1.01 (inactive)
17 | C=CC(N)=O | 1.01 (inactive)
18 | CC(C)C(C(=O)OC(C#N)c1cccc(Oc2ccccc2)c1)c1ccc(OC(F)F)cc1 (stereo not given) | 1.07 (inactive)
19 | Oc1ccccc1-c1ccccc1 | 1.03 (inactive)
20 | FC(F)C(F)(F)OCC(Cn1cncn1)c1ccc(Cl)cc1Cl (stereo not given) | 0.981 (inactive)
21 | Nc1ccc(Cc2ccc(N)c(Cl)c2)cc1Cl | 1.11 (inactive)
22 | Nc1cccc(Cl)c1Cl | 0.991 (inactive)
23 | COC(=O)NS(=O)(=O)c1ccc(N)cc1 | 1.1 (inactive)
24 | CC(C)=CC1C(C(=O)OCc2cccc(Oc3ccccc3)c2)C1(C)C (mixture of isomers) | 1.03 (inactive)
25 | COP(=S)(OC)SCC(=O)N(c1ccc(Cl)cc1)C(C)C | 1 (inactive)
26 | CC(=O)O.CC(=O)O.CC(=O)O.NC(N)=NCCCCCCCCNCCCCCCCCN=C(N)N | 0.0272 (active)
27 | N#Cc1c(Cl)c(Cl)c(Cl)c(C#N)c1Cl | 0.927 (inactive)

Row | Structure (SMILES) | growth AUC
28 | CCOP(=O)(NC(C)C)Oc1ccc(SC)c(C)c1 (stereo not given) | 0.954 (inactive)
29 | [CH3][Hg][Cl] | 0.684 (active)
30 | ClC1=C(Cl)C2(Cl)C3COCC3C1(Cl)C2(Cl)Cl (stereo not given) | 0.99 (inactive)
31 | c1cc2c3c(cccc3c1)CC2 | 1.01 (inactive)
32 | CO/N=C(/C(=O)OC)c1ccccc1COc1ccccc1C | 0.92 (inactive)
33 | O=C(Nc1ccc(F)cc1F)c1cccnc1Oc1cccc(C(F)(F)F)c1 | 1.06 (inactive)
34 | ClC1=C(Cl)[C@]2(Cl)[C@@H]3[C@@H]4C[C@@H]([C@H]5O[C@@H]45)[C@@H]3[C@@]1(Cl)C2(Cl)Cl | 0.899 (inactive)
35 | CC1(C)CCC(Cc2ccc(Cl)cc2)C1(O)Cn1cncn1 (stereo not given) | 0.823 (inactive)
36 | CC(C)(C)C(O)C(Cc1ccc(Cl)cc1Cl)n1cncn1 (mixture of isomers) | 0.989 (inactive)
37 | CC1(C)C(C=C(Cl)Cl)C1C(=O)OCc1cccc(Oc2ccccc2)c1 (mixture of isomers) | 0.977 (inactive)
38 | O=[N+]([O-])C(Br)(CO)CO | 1 (inactive)
39 | COc1cc(OC)nc(NC(=O)NS(=O)(=O)c2ncccc2C(=O)N(C)C)n1 | 1.03 (inactive)
40 | COC(=O)c1ccccc1S(=O)(=O)NC(=O)Nc1nc(C)cc(C)n1 | 1.07 (inactive)
41 | CCS(=O)(=O)c1nc2ccccn2c1S(=O)(=O)NC(=O)Nc1nc(OC)cc(OC)n1 | 1.05 (inactive)
42 | COc1cc(OC)nc(NC(=O)NS(=O)(=O)c2cc(NC=O)ccc2C(=O)N(C)C)n1 | 1.01 (inactive)
43 | O=C(Nc1ccccc1)Nc1cnns1 | 0.938 (inactive)
44 | CCSCCSP(=S)(OC)OC | 1.07 (inactive)
45 | Clc1cc(Cl)c(Cl)cc1Cl | 1.01 (inactive)
